Measurements from PubChem BioAssay AID1159580 (chemical genetic matrix, 2015).
Where “and” joins values, the source holds several entries; their conditions need not be identical. Identical values can stand only once. The campaign covered roughly 5,500 compounds. About 2,000 (36%) were called active. Not shown: some 18% with an inconclusive outcome. Rule as the data show it: active = normalized growth mostly below about 0.91 (no sharp cut-off); inconclusive = no clear call, values can overlap the other calls; inactive = mostly above about 0.92. Some of the results follow.

Test: chemical genetic growth profiling, strain panel (AID 1159580);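 also: tested at 20 µM; growth read once vehicle control cultures reached saturation at 30 °C; 1 = growth at the plate median or of vehicle wells; lower values mean less growth of the strain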
Settings: S. cerevisiae deletion strains, growth OD

Measured: normalized growth

CCN1C[C@@]2(COC)C3[C@@H](OC)[C@H]4[C@@H]1[C@]3(C(OC)C[C@H]2O)C1C[C@@]2(O)[C@H](OC(=O)c3ccccc3)C1[C@]4(OC(C)=O)[C@@H](O)[C@@H]2OC (stereo partly drawn)
inactive: locus YAL021C, strain ccr4, active compounds read low 1.03 | locus YAL026C, strain drs2, active compounds read low 1.02 | locus YAL030W, strain snc1, active compounds read low 1 | locus YBL061C, strain skt5, active compounds read low 1 | locus YBR009C, strain hhf1, active compounds read low 1.06 | locus YBR021W, strain FUR4, active compounds read low 0.985 | locus YBR023C, strain chs3, active compounds read low 1.01 | locus YBR171W, strain sec66, active compounds read low 1.01 | locus YBR229C, strain ROT2, active compounds read low 1.02 | locus YBR231C, strain swc5, active compounds read low 0.995 | locus YBR279W, strain paf1, active compounds read low 1.02 | locus YCL011C, strain gbp2, active compounds read low 1.02 | locus YCL016C, strain dcc1, active compounds read low 0.999 | locus YCL029C, strain bik1, active compounds read low 1.03 | locus YCL061C, strain MRC1, active compounds read low 1 | locus YCL069W, strain vba3, active compounds read low 1 | locus YCR088W, strain abp1, active compounds read low 1 | locus YDL005C, strain med2, active compounds read low 1.01 | locus YDL035C, strain GPR1, active compounds read low 1.03 | locus YDL040C, strain nat1, active compounds read low 1 | locus YDL074C, strain BRE1, active compounds read low 1.03 | locus YDL101C, strain DUN1, active compounds read low 1.02 | locus YDL185W, strain tfp1, active compounds read low 1.04 | locus YDL192W, strain arf1, active compounds read low 1.03 | locus YDR001C, strain nth1, active compounds read low 1.01 | locus YDR069C, strain doa4, active compounds read low 0.985 | locus YDR101C, strain arx1, active compounds read low 1.03 | locus YDR137W, strain rgp1, active compounds read low 1.02 | locus YDR150W, strain NUM1, active compounds read low 1.02 | locus YDR159W, strain sac3, active compounds read low 0.978 | locus YDR162C, strain NBP2, active compounds read low 1.05 | locus YDR195W, strain ref2 0.97 | locus YDR297W, strain sur2, active compounds read low 1.04 | locus YDR318W, strain mcm21, active compounds read low 1.03 | locus YDR334W, strain swr1, active compounds read low 1.02 | locus YDR335W, strain msn5, active compounds read low 1.01 | locus YDR388W, active compounds read low 1.03 | locus YDR392W, strain spt3, active compounds read low 0.907 | locus YDR502C, strain sam2, active compounds read low 1.03 | locus YEL003W, strain gim4, active compounds read low 1.02 | locus YEL037C, strain rad23, active compounds read low 1.01 | locus YEL061C, strain CIN8 (second series), active compounds read low 1.01 | locus YEL061C, strain CIN8, active compounds read low 1.02 | locus YER015W, strain faa2, active compounds read low 1.01 | locus YER016W, strain bim1, active compounds read low 1 | locus YER110C, active compounds read low 1.04 | locus YER111C, strain swi4, active compounds read low 1.01 | locus YER155C, strain BEM2 (second series), active compounds read low 0.973 | locus YER155C, strain BEM2, active compounds read low 1 | locus YER167W, strain BCK2, active compounds read low 1.03 | locus YFR010W, strain ubp6, active compounds read low 1.01 | locus YGL078C, strain dbp3, active compounds read low 1.03 | locus YGL086W, strain mad1, active compounds read low 1.02 | locus YGL167C, strain pmr1, active compounds read low 0.998 | locus YGL173C, strain kem1, active compounds read low 1.02 | locus YGL227W, strain vid30, active compounds read low 1.01 | locus YGL240W, strain doc1, active compounds read low 0.987 | locus YGL248W, strain PDE1, active compounds read low 1.02 | locus YGL253W, strain hxk2, active compounds read low 1.01 | locus YGR135W, strain pre9, active compounds read low 1.03 | locus YGR252W, strain gcn5, active compounds read low 1.01 | locus YHR013C, strain ard1, active compounds read low 0.995 | locus YHR027C, strain rpn1, active compounds read low 1.01 | locus YHR030C, strain SLT2, active compounds read low 1.02 and 0.957 | locus YHR079C, strain IRE1 (second series), active compounds read low 1.03 | locus YHR079C, strain IRE1, active compounds read low 0.967 | locus YHR094C, strain hxt1, active compounds read low 1.03 | locus YHR129C, strain ARP1, active compounds read low 1.02 | locus YHR142W, strain chs7, active compounds read low 1.03 | locus YHR200W, strain rpn10, active compounds read low 1.04 | locus YIL066C, strain RNR3, active compounds read low 1.04 | locus YIL073C, strain SPO22, active compounds read low 1.13 | locus YIL125W, strain kgd1, active compounds read low 1.03 | locus YIR030C, strain dcg1, active compounds read low 1.03 | locus YJL092W, strain hpr5, active compounds read low 1 | locus YJL095W, strain BCK1 (second series), active compounds read low 1.02 | locus YJL095W, strain BCK1, active compounds read low 1.04 and 1 | locus YJL115W, strain asf1, active compounds read low 1.01 | locus YJL129C, strain trk1, active compounds read low 1.01 | locus YJL134W, strain LCB3, active compounds read low 1.01 | locus YJL154C, strain vps35, active compounds read low 1 | locus YJL164C, strain tpk1, active compounds read low 1.02 | locus YJL166W, strain qcr8, active compounds read low 0.989 | locus YJL168C, strain set2, active compounds read low 1.03 | locus YJL187C, strain SWE1 (second series), active compounds read low 1.04 | locus YJL187C, strain SWE1, active compounds read low 1.03 | locus YJR043C, strain POL32, active compounds read low 1.03 | locus YJR066W, strain TOR1, active compounds read low 0.975 | locus YKL009W, strain mrt4, active compounds read low 1.05 | locus YKL068W, active compounds read low 1.05 | locus YKL085W, strain MDH1 (second series), active compounds read low 1.03 | locus YKL085W, strain MDH1, active compounds read low 1.03 | locus YKL160W, strain elf1, active compounds read low 0.963 | locus YKR001C, strain vps1, active compounds read low 1.01 | locus YKR026C, strain gcn3, active compounds read low 1.01 | locus YKR091W, strain srl3, active compounds read low 1.01 | locus YLL001W, strain dnm1, active compounds read low 0.992 | locus YLL026W, active compounds read low 1 | locus YLL041C, strain sdh2, active compounds read low 1.01 | locus YLR027C, strain aat2, active compounds read low 1 | locus YLR039C, strain RIC1, active compounds read low 1.09 | locus YLR058C, strain SHM2, active compounds read low 1.03 | locus YLR102C, strain apc9, active compounds read low 1.03 | locus YLR113W, strain HOG1, active compounds read low 0.94 | locus YLR221C, strain rsa3, active compounds read low 0.999 | locus YLR258W, strain gsy2, active compounds read low 1.01 | locus YLR262C, strain YPT6 (second series), active compounds read low 0.994 | locus YLR262C, strain YPT6, active compounds read low 1.13 | locus YLR268W, strain sec22, active compounds read low 1.02 | locus YLR320W, strain mms22, active compounds read low 0.991 | locus YLR330W, strain CHS5, active compounds read low 1.02 | locus YLR342W, strain FKS1 (second series), active compounds read low 1.02 | locus YLR342W, strain FKS1, active compounds read low 1.01 | locus YLR357W, strain rsc2, active compounds read low 1.01 | locus YLR370C, strain arc18, active compounds read low 1.02 | locus YLR371W, strain rom2, active compounds read low 1.02 | locus YLR384C, strain iki3, active compounds read low 1.01 | locus YLR418C, strain cdc73, active compounds read low 1.04 | locus YML016C, strain PPZ1, active compounds read low 1.02 | locus YML032C, strain rad52, active compounds read low 1.02 | locus YML120C, strain ndi1, active compounds read low 1.01 | locus YML124C, strain tub3, active compounds read low 1.04 | locus YMR058W, strain fet3, active compounds read low 1.01 | locus YMR078C, strain ctf18, active compounds read low 1.06 | locus YMR125W, strain sto1, active compounds read low 0.973 | locus YMR129W, active compounds read low 1.01 | locus YMR205C, strain PFK2, active compounds read low 0.966 | locus YMR223W, strain ubp8, active compounds read low 1.02 | locus YMR231W, strain pep5, active compounds read low 1.01 | locus YMR307W, strain GAS1, active compounds read low 1.01 | locus YNL067W, strain RPL9B, active compounds read low 1.04 | locus YNL071W, strain lat1, active compounds read low 1 | locus YNL128W, strain TEP1, active compounds read low 1.02 | locus YNL183C, strain NPR1, active compounds read low 0.937 | locus YNL209W, strain ssb2, active compounds read low 1.01 | locus YNL233W, strain BNI4, active compounds read low 1.03 | locus YNL248C, strain rpa49, active compounds read low 0.953 | locus YNL250W, strain rad50, active compounds read low 1.04 | locus YNL271C, strain bni1, active compounds read low 1.04 | locus YNL298W, strain CLA4, active compounds read low 1.05 | locus YNL307C, strain MCK1, active compounds read low 1.05 | locus YNL322C, strain KRE1 (second series), active compounds read low 0.998 | locus YNR049C, strain mso1, active compounds read low 1.01 | locus YNR052C, strain pop2, active compounds read low 1.02 | locus YOL012C, strain htz1 1.37 | locus YOL147C, strain pex11, active compounds read low 1.02 | locus YOR001W, strain rrp6, active compounds read low 1 | locus YOR061W, strain CKA2, active compounds read low 1.02 | locus YOR069W, strain VPS5, active compounds read low 1.01 | locus YOR070C, strain gyp1, active compounds read low 1.01 | locus YOR080W, strain dia2, active compounds read low 0.998 | locus YOR083W, strain WHI5, active compounds read low 0.968 | locus YOR106W, strain vam3, active compounds read low 0.988 | locus YOR136W, strain idh2, active compounds read low 1.04 | locus YOR144C, strain elg1, active compounds read low 1.01 | locus YOR184W, strain ser1, active compounds read low 1.02 | locus YOR231W, strain MKK1, active compounds read low 0.966 | locus YOR265W, strain rbl2, active compounds read low 0.999 | locus YOR270C, strain vph1, active compounds read low 0.981 | locus YOR290C, strain snf2, active compounds read low 1 | locus YOR316C, strain cot1, active compounds read low 1.04 | locus YPL051W, strain arl3, active compounds read low 0.988 | locus YPL055C, strain LGE1, active compounds read low 1.05 | locus YPL078C, strain atp4, active compounds read low 0.958 | locus YPL106C, strain sse1, active compounds read low 1 | locus YPL240C, strain hsp82, active compounds read low 1.01 | locus YPL241C, strain CIN2, active compounds read low 1.02 | locus YPL256C, strain CLN2, active compounds read low 0.986 | locus YPR119W, strain clb2, active compounds read low 1.03 | locus YPR141C, strain kar3, active compounds read low 1.03 | locus YPR163C, strain tif3, active compounds read low 1.01 | locus YPR167C, strain met16, active compounds read low 1.04 | strain wtn01, active compounds read low 1.03
